Compound activity (PubChem)
aSyn 5UTR act – Activators working through SNCA 5'UTR binding (MLPCN); activity score, % (tested at 7.5 µM), hits read low; AID 1814; alpha-synuclein 5'UTR reporter, activators screen; 300,000 compounds, 7.1% hits; in the data active = activity score below about -60%
* hit, by the source's call. The list is a sample of the results.

How did CN(C)c1ccc(/C=N\NC(=O)c2csnn2)cc1 do in these assays?
aSyn 5UTR act: -146*

How did O=C1CCN(CCc2ccccc2)CCN1CCSc1ccccc1 do in these assays?
aSyn 5UTR act: -69*

How did O=C(N/N=C/c1ccc[nH]1)c1ccc(Cl)cc1 do in these assays?
aSyn 5UTR act: -121*

How did O=C(CN1CCCCC1)Nc1nc(-c2ccc(F)c(F)c2)cs1 do in these assays?
aSyn 5UTR act: -99*

What do the screens show for `CN(c1nc(-c2ccc(Br)cc2)cs1)C1CCS(=O)(=O)C1` (centres undefined)?
aSyn 5UTR act: -112*

What do the screens show for `O=C(CCCc1cccs1)Nc1ccc2c(c1)OCO2`?
aSyn 5UTR act: -182*

How did CCCc1ccc(OC(=O)c2ccc(O)cc2Cl)cc1 do in these assays?
aSyn 5UTR act: -63*

Results for Cc1ccc(NC(=O)N2CCc3ccccc3C2)cc1C ?
aSyn 5UTR act: -152*

Results for Cc1ccc(C(=O)N/N=C2\SCC(=O)N2c2cc(C)ccc2C)cc1 ?
aSyn 5UTR act: -94*

Results for CC(C)Oc1cccc(C(=O)NC(=S)Nc2cccnc2)c1 ?
aSyn 5UTR act: -114*

How did CCOc1ccc2nc(SCC(=O)NC3CC3)sc2c1 do in these assays?
aSyn 5UTR act: -68*

What do the screens show for `C/C(=N\NC(=O)c1cccc(F)c1)c1cccc(NC(=O)c2ccc(F)cc2)c1`?
aSyn 5UTR act: -72*

What do the screens show for `Cc1cc(=O)[nH]c(N/N=C/c2sccc2C)n1`?
aSyn 5UTR act: -90*

Results for CCCOc1ccc(-c2nc(-c3ccc(N)cc3)cs2)cc1 ?
aSyn 5UTR act: -123*

How did COc1ccc(/C(O)=C/c2nc3ccccc3n(-c3ccccc3)c2=O)cc1 do in these assays?
aSyn 5UTR act: -84*

Results for CC(=O)N1CCN=C1SCc1ccc(C(F)(F)F)cc1 ?
aSyn 5UTR act: -85*

Results for Nn1c(SCc2ccccc2F)nnc1-c1cccnc1 ?
aSyn 5UTR act: -177*

How did COCCn1ccc2c(OCC(=O)Nc3cc(OC)ccc3OC)cccc2c1=O do in these assays?
aSyn 5UTR act: -62*

What do the screens show for `Cn1c(NC(=O)CCC2CCCCC2)cc(=O)n(C)c1=O`?
aSyn 5UTR act: -63*

Results for O=C(C1COc2ccccc2O1)N1CCc2ccccc21 (centres undefined) ?
aSyn 5UTR act: -106*

How did Cc1ccc(/C=N/Nc2ccc(Cl)nn2)cc1 do in these assays?
aSyn 5UTR act: -151*

What do the screens show for `CC(C)c1ccc(/C=C/C(=O)N2CCOCC2)cc1`?
aSyn 5UTR act: -156*

What do the screens show for `Cc1nc(NC(=S)Nc2ccccc2)sc1C`?
aSyn 5UTR act: -166*

How did O=S(=O)(Nc1ccc(-c2cn3ccsc3n2)cc1)c1ccc2c(c1)OCCO2 do in these assays?
aSyn 5UTR act: -67*

Results for Cc1ccc2nc(-c3ccc(N4C(=N)SC5CS(=O)(=O)CC54)cc3)sc2c1 (centres undefined) ?
aSyn 5UTR act: -101*

How did CC(C)(C)c1ccc(Cn2c(=N)n(CC(O)c3ccco3)c3ccccc32)cc1 (centres undefined) do in these assays?
aSyn 5UTR act: 101

Results for CC/C(=N\NC(=O)c1c[nH]c2ccccc12)c1cccs1 ?
aSyn 5UTR act: -122*

Results for NC(=O)c1ccccc1NC(=O)CCc1ccccc1 ?
aSyn 5UTR act: -113*

Results for CCN(CC)C(=O)c1cc2c(=O)n3ccccc3nc2s1 ?
aSyn 5UTR act: -125*

How did O=C(NCCSC1CCCCC1)c1ccccc1 do in these assays?
aSyn 5UTR act: -67*

Results for CC(C)c1nnc(NC(=O)c2nc(S(=O)(=O)Cc3ccccc3)ncc2Cl)s1 ?
aSyn 5UTR act: -81*

What do the screens show for `C=CCn1cccc(C(=O)Nc2ccc(N(C)C)cc2)c1=O`?
aSyn 5UTR act: -104*

What do the screens show for `Cc1ccc2nc(NC(=O)CN3CCOCC3)sc2c1`?
aSyn 5UTR act: -107*

What do the screens show for `c1ccn(-c2ccc(N3CCOCC3)cc2)c1`?
aSyn 5UTR act: -125*

What do the screens show for `CCOC(=O)Cc1csc(NC(=O)c2c(O)c3ccccc3n(CC(C)C)c2=O)n1`?
aSyn 5UTR act: 75

What do the screens show for `O=C(Nc1nc2cc3c(cc2s1)OCO3)C1CCCCC1`?
aSyn 5UTR act: -140*

What do the screens show for `COc1cccc(-c2nnc(NC(=O)C3CCCCC3)o2)c1`?
aSyn 5UTR act: -96*

What do the screens show for `CC(NC(=O)c1cc(COc2cccc(C(F)(F)F)c2)on1)c1nccs1` (centres undefined)?
aSyn 5UTR act: -62*

How did Fc1ccccc1OCCSc1nnnn1-c1ccccc1 do in these assays?
aSyn 5UTR act: -83*

How did Cc1[nH]c2ccccc2c1/C=C(\C#N)C(=O)NC1CC1 do in these assays?
aSyn 5UTR act: -80*

What do the screens show for `CC(=O)N(c1nnc(-c2ccc(C)cc2)s1)C1CCCC1`?
aSyn 5UTR act: -83*

What do the screens show for `COc1ccc(NC(=O)COc2ccc(/C=N/NC(=O)c3cccnc3)cc2OC)cc1`?
aSyn 5UTR act: -105*

Results for Cc1nc(SCCC(=O)O)c2cc(-c3ccccc3)sc2n1 ?
aSyn 5UTR act: 67

Results for Cc1ccc(NC(=O)c2sc(Cl)nc2-c2ccccc2)cc1 ?
aSyn 5UTR act: -63*

How did O=C(COC(=O)c1ccc(Cl)nc1)c1ccc2c(c1)OCCO2 do in these assays?
aSyn 5UTR act: -71*

What do the screens show for `O=C(O)/C=C/C(=O)Nc1ccc2nccnc2c1`?
aSyn 5UTR act: -75*

What do the screens show for `CCOC(=O)c1cn2ccc(C)cc2n1`?
aSyn 5UTR act: -107*

What do the screens show for `CSc1ccccc1OCc1cc(C(=O)N2CCSCC2)no1`?
aSyn 5UTR act: -113*

Results for O=C(/C=C/c1ccco1)NC(=S)Nc1ccccc1O ?
aSyn 5UTR act: -121*

What do the screens show for `C=CCc1ccc(OCC(O)COCC)c(OC)c1` (centres undefined)?
aSyn 5UTR act: -76*

Results for CNC(=O)c1sc(-c2ccccc2)nc1C ?
aSyn 5UTR act: -78*

What do the screens show for `C=CCn1c(C)cc(C(=O)COC(=O)c2ccc(N)c([N+](=O)[O-])c2)c1C`?
aSyn 5UTR act: -142*

How did COc1cc(/C=C2\SC(N)=NC2=O)cc(OC)c1 do in these assays?
aSyn 5UTR act: -64*

Results for COc1cc(/C=N/NC(=O)Nc2cccc3nsnc23)cc(OC)c1OC ?
aSyn 5UTR act: -89*

Results for Brc1ccc(/C=N/Nc2ccccc2)cc1 ?
aSyn 5UTR act: -92*

What do the screens show for `Cc1ccc2nc(-c3ccc(NC(=S)NCCC(C)C)cc3)sc2c1`?
aSyn 5UTR act: -192*

Results for CCCc1nnc(-c2ccc(OC)cc2)o1 ?
aSyn 5UTR act: -67*

How did O=S(=O)(NCC1(N2CCOCC2)CCCCC1)c1ccccc1Cl do in these assays?
aSyn 5UTR act: -91*

What do the screens show for `COc1ccc2oc(C(=O)NC3CCCCC3)c(C)c2c1`?
aSyn 5UTR act: -99*

Results for Cc1sc(NC(=O)C2C3CCC(O3)C2C(=O)O)nc1-c1ccc(CC(C)C)cc1 (centres undefined) ?
aSyn 5UTR act: -139*

What do the screens show for `O=C(COC(=O)CCN1C(=O)/C(=C\C=C\c2ccccc2)SC1=S)Nc1cc(F)ccc1F`?
aSyn 5UTR act: 64

What do the screens show for `Fc1ccc(-c2nnc(NC3=NCCCCC3)o2)cc1`?
aSyn 5UTR act: 98

Results for CC(=O)N/N=C(/C)c1ccc(NC(=O)c2csc(C)c2C)cc1 ?
aSyn 5UTR act: -113*

How did CCOc1ccc(OCc2ccc(C(=O)Nc3cccnc3)o2)cc1 do in these assays?
aSyn 5UTR act: -81*

Results for CCN=C1S/C(=C\c2ccc(O)c(OCC)c2)C(=O)N1CC ?
aSyn 5UTR act: 68

Results for COc1ccc(O)c(/C=N/N2CCCCC2)c1 ?
aSyn 5UTR act: -150*

How did COC(=O)c1ccccc1NC(=O)c1ccc(-c2ccc(Br)cc2)o1 do in these assays?
aSyn 5UTR act: -106*

Results for CCOC(=O)c1ccc(NC(=S)NC(=O)c2nn(CC)cc2Br)cc1 ?
aSyn 5UTR act: -66*
